From the supplement of paper PMC10849652
About 8,800 targets were measured; listed, in parts, are those with a hit and a random draw of the rest. About 0.5% of all pairs of compound and target were hits.

Tests used:
Assay in all cases: log2 fold change, soluble protein after heating vs DMSO (PISA); higher = thermal stabilisation; K562 lysate, 10 uM; active = over 0.2 and 3.5 SD of the protein, either way, in both replicates (recomputed)
nilotinib = compound: Cc1cn(-c2cc(NC(=O)c3ccc(C)c(Nc4nccc(-c5cccnc5)n4)c3)cc(C(F)(F)F)c2)cn1 [nilotinib]
Method in brief: (§1)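 Dounce homogenisation of K562 pellets in PBS pH 7.4 with 1 mM MgCl2 produced a crude extract, used at 1 mg/mL protein. Exposure to 10 μM compound lasted 30 min, and aliquots were then heated for 3 min across 48°C-58°C, pooled and brought to 0.5% NP-40 at 4°C. The supernatant after 21,000xg for 90 min was quantified by TMTpro 16plex LC-MS/MS with channel sums equalised. Duplicate values are given as log-two fold change in thermal stability relative to solvent controls.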

[1] = compound: Cc1nc(Nc2n[nH]c3c2CN(C(=O)N[C@H](CN(C)C)c2ccccc2)C3(C)C)c2sccc2n1
Method in brief: as §1

dasatinib = compound: Cc1nc(Nc2ncc(C(=O)Nc3c(C)cccc3Cl)s2)cc(N2CCN(CCO)CC2)n1 [dasatinib]
Method in brief: as §1

[2] = compound: Cc1ncc(-c2ccnc(Nc3ccc(S(C)(=O)=O)cc3)n2)n1C(C)C
Method in brief: as §1

[3] = compound: Cn1cc(-c2ccc3c(c2)CCN3C(=O)Cc2cccc(C(F)(F)F)c2)c2c(N)ncnc21
Method in brief: as §1

quisinostat = compound: Cn1cc(CNCC2CCN(c3ncc(C(=O)NO)cn3)CC2)c2ccccc21 [quisinostat]
Method in brief: as §1

tipifarnib = compound: Cn1cncc1[C@@](N)(c1ccc(Cl)cc1)c1ccc2c(c1)c(-c1cccc(Cl)c1)cc(=O)n2C [tipifarnib]
Method in brief: as §1

[4] = compound: NC(=O)Nc1cc(-c2cccc(F)c2)sc1C(=O)N[C@H]1CCCNC1
Method in brief: as §1

[5] = compound: NC(=O)c1cnc(N[C@@H]2CCCC[C@@H]2N)nc1Nc1cccc(-n2nccn2)c1
Method in brief: as §1

[6] = compound: NC1(c2ccc(-c3nc4ccn5c(=O)[nH]nc5c4cc3-c3ccccc3)cc2)CCC1
Method in brief: as §1

[7] = compound: NCC(=O)Nc1ccc(-n2nc(C(F)(F)F)cc2-c2ccc3c(ccc4ccccc43)c2)cc1
Method in brief: as §1

vorinostat = compound: O=C(CCCCCCC(=O)Nc1ccccc1)NO [vorinostat]
Method in brief: as §1

silmitasertib = compound: O=C(O)c1ccc2c(c1)nc(Nc1cccc(Cl)c1)c1ccncc12 [silmitasertib]
Method in brief: as §1

[8] = compound: O=C1NC(=O)C(c2cnc3ccccn23)=C1c1cn2c3c(cc(F)cc13)CN(C(=O)N1CCCCC1)CC2
Method in brief: as §1

entospletinib = compound: c1cn2cc(-c3ccc4cn[nH]c4c3)nc(Nc3ccc(N4CCOCC4)cc3)c2n1 [entospletinib]
Method in brief: as §1

Measured: log2 fold change

IFNGR1 (UniProt P15260)
Chain of UniProt P15260 (P15260 whole entry, looked up): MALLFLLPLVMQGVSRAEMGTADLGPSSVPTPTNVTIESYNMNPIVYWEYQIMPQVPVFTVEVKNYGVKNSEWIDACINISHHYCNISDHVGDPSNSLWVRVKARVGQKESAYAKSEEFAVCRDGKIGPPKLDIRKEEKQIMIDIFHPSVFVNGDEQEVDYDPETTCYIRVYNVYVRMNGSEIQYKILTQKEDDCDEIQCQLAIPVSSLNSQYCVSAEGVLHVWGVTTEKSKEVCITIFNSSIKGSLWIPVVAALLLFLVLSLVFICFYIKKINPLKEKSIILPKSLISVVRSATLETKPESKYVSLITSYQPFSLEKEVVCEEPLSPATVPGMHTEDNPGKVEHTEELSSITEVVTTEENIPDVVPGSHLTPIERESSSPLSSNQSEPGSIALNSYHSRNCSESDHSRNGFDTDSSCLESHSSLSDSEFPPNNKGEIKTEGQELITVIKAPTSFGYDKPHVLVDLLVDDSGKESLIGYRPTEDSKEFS
inactive: nilotinib 0.227 | [1] -0.068 | dasatinib -0.018 | [2] 0.133 | [3] -0.125 | quisinostat 0.047 | tipifarnib -0.08 | [4] 0.013 | [5] 0.084 | [6] -0.101 | [7] 0.15 | vorinostat 0.147 | silmitasertib -0.006 | [8] 0.046 | entospletinib -0.042

INTS5 (UniProt Q6P9B9)
active: vorinostat -0.56
inactive: nilotinib 0.11 | [1] -0.093 | dasatinib -0.012 | [2] 0.062 | [3] 0.055 | quisinostat -0.002 | tipifarnib 0.294 | [4] 0.043 | [5] -0.064 | [6] 0.081 | [7] -0.045 | silmitasertib 0.088 | [8] 0.039 | entospletinib 0.093

HNRNPUL1 (UniProt Q9BUJ2)
active: nilotinib -0.291
inactive: [1] 0.018 | dasatinib -0.012 | [2] 0.006 | [3] 0.01 | quisinostat 0.015 | tipifarnib 0.019 | [4] 0.045 | [5] -0.003 | [6] -0.009 | [7] -0.02 | vorinostat 0.122 | silmitasertib 0.012 | [8] -0.022 | entospletinib -0.02

GNL3 (UniProt Q9BVP2)
Chain of UniProt Q9BVP2 (Q9BVP2 whole entry, looked up): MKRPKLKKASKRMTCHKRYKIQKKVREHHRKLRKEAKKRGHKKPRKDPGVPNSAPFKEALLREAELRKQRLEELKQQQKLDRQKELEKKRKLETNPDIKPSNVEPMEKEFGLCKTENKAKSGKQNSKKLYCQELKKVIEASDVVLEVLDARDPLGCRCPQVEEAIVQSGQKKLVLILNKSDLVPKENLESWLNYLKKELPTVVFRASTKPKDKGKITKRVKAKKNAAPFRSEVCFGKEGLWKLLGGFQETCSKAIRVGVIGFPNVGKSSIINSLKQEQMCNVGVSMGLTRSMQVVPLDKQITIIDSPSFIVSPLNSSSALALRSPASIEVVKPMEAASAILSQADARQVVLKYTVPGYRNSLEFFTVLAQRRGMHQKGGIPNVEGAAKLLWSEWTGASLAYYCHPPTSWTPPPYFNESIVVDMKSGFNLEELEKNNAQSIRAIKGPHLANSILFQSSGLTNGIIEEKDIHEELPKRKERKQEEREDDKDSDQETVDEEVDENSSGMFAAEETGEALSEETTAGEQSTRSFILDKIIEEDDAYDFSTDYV
inactive: nilotinib 0.008 | [1] -0.022 | dasatinib -0.005 | [2] 0.029 | [3] -0.003 | quisinostat -0.164 | tipifarnib 0.013 | [4] 0.038 | [5] 0.022 | [6] -0.031 | [7] 0.017 | vorinostat -0.142 | silmitasertib 0.008 | [8] -0.041 | entospletinib 0.018

HAUS4 (UniProt Q9H6D7)
inactive: nilotinib 0.03 | [1] -0.05 | dasatinib -0.052 | [2] 0.016 | [3] 0.052 | quisinostat -0.065 | tipifarnib -0.021 | [4] 0.053 | [5] 0.014 | [6] -0.012 | [7] -0.022 | silmitasertib 0.045 | [8] -0.017 | entospletinib -0.018
active: vorinostat -0.255

GNE isoform 2 (UniProt Q9Y223)
Chain of UniProt Q9Y223 (Q9Y223 whole entry, looked up): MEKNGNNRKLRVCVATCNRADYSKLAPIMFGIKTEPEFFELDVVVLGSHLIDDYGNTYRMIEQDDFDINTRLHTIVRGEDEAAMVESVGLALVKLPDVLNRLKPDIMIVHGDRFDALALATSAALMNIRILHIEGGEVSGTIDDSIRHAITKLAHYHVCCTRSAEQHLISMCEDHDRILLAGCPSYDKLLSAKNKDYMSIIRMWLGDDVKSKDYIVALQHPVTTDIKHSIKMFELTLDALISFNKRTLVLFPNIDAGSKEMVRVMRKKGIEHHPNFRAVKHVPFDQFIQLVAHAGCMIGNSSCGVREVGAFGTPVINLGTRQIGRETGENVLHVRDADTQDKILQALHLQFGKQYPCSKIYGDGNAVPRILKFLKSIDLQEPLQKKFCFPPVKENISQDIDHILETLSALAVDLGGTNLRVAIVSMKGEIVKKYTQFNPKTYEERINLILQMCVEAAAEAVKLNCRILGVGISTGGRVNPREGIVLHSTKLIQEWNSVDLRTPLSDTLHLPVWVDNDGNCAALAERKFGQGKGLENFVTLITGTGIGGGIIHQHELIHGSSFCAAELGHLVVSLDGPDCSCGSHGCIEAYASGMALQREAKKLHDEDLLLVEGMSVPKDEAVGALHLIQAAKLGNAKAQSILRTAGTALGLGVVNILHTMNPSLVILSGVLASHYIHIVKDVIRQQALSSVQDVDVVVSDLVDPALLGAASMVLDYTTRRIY
inactive: nilotinib -0.013 | [1] -0.003 | dasatinib 0.003 | [2] -0.081 | [3] 0.025 | quisinostat -0.042 | tipifarnib 0.008 | [4] 0.061 | [5] -0.008 | [6] -0.006 | [7] 0.056 | silmitasertib 0.023 | [8] 0.012 | entospletinib 0.017
active: vorinostat -0.443

HMGN5 (UniProt P82970)
Chain of UniProt P82970 (P82970 whole entry, looked up): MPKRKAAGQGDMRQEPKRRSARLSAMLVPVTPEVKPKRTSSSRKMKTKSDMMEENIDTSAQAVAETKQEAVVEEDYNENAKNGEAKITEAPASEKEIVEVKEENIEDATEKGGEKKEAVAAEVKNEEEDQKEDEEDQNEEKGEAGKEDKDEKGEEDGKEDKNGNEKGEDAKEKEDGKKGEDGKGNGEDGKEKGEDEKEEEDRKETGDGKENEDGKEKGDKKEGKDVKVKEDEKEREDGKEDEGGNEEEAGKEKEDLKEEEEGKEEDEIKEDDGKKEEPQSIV
inactive: nilotinib 0.029 | [1] 0.001 | dasatinib 0.03 | [2] 0.019 | [3] -0.003 | quisinostat 0.074 | tipifarnib 0.04 | [4] -0.042 | [5] -0.027 | [6] -0.003 | [7] -0.014 | vorinostat 0.14 | silmitasertib 0.002 | [8] -0.005 | entospletinib 0.002

GOLPH3L (UniProt Q9H4A5)
inactive: nilotinib -0.045 | [1] 0.033 | dasatinib 0 | [2] -0.006 | [3] 0.01 | quisinostat -0.026 | tipifarnib 0.018 | [4] 0.094 | [5] 0.013 | [6] -0.039 | [7] -0.061 | vorinostat -0.035 | silmitasertib -0.002 | [8] 0.047 | entospletinib 0.048

ISOC2 (UniProt Q96AB3)
active: vorinostat 0.304
inactive: nilotinib 0.012 | [1] 0.022 | dasatinib 0.026 | [2] 0.091 | [3] 0 | quisinostat -0.053 | tipifarnib -0.017 | [4] -0.05 | [5] -0.045 | [6] -0.036 | [7] -0.064 | silmitasertib -0.036 | [8] 0 | entospletinib 0.033

HNRNPAB isoform 3 (UniProt Q99729)
Chain of UniProt Q99729 (Q99729 whole entry, looked up): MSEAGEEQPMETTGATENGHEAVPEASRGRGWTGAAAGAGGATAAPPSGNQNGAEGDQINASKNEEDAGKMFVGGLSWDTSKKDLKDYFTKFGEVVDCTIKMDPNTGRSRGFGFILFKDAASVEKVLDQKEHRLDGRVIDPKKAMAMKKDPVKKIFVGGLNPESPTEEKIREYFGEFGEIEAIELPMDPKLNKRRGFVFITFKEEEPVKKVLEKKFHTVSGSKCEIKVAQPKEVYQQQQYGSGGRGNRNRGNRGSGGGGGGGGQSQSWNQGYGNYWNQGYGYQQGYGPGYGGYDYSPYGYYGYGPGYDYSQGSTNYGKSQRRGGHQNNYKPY
inactive: nilotinib -0.012 | [1] 0.026 | dasatinib 0.022 | [2] 0.024 | [3] -0.028 | quisinostat 0.026 | tipifarnib 0.006 | [4] 0 | [5] -0.005 | [6] 0.012 | [7] 0.067 | vorinostat 0.189 | silmitasertib -0.01 | [8] 0.008 | entospletinib -0.019

HSD17B10 (UniProt Q99714)
active: vorinostat -0.826
inactive: nilotinib 0 | [1] -0.044 | dasatinib -0.034 | [2] -0.001 | [3] -0.017 | quisinostat -0.01 | tipifarnib 0.008 | [4] 0.013 | [5] -0.002 | [6] 0.005 | [7] 0.04 | silmitasertib -0.011 | [8] -0.025 | entospletinib -0.004

HNRNPM (UniProt P52272)
Chain of UniProt P52272 (P52272 whole entry, looked up): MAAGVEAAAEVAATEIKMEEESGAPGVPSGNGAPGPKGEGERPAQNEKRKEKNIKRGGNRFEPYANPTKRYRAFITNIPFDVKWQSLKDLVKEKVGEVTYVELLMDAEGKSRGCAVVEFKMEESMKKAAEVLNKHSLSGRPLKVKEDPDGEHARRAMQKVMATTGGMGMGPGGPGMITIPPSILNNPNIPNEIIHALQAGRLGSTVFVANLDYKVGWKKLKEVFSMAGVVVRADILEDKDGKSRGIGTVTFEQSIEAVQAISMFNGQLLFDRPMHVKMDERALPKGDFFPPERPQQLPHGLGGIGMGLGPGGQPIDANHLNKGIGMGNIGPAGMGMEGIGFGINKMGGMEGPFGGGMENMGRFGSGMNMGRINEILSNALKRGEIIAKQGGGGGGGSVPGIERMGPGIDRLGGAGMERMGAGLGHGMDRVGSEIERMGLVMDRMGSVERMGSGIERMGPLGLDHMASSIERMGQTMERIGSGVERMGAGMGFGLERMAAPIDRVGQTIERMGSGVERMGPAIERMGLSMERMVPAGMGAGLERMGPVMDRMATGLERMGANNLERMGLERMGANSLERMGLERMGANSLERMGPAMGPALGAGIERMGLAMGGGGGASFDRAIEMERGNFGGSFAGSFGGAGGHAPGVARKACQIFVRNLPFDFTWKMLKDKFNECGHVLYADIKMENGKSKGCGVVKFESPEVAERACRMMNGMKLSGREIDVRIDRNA
active: vorinostat -0.235
inactive: nilotinib 0.022 | [1] -0.043 | dasatinib -0.109 | [2] -0.05 | [3] 0.01 | quisinostat 0.055 | tipifarnib -0.112 | [4] 0.054 | [5] -0.002 | [6] 0.053 | [7] -0.008 | silmitasertib 0.022 | [8] -0.05 | entospletinib 0.015

KEAP1 (UniProt Q14145)
Chain of UniProt Q14145 (Q14145 whole entry, looked up): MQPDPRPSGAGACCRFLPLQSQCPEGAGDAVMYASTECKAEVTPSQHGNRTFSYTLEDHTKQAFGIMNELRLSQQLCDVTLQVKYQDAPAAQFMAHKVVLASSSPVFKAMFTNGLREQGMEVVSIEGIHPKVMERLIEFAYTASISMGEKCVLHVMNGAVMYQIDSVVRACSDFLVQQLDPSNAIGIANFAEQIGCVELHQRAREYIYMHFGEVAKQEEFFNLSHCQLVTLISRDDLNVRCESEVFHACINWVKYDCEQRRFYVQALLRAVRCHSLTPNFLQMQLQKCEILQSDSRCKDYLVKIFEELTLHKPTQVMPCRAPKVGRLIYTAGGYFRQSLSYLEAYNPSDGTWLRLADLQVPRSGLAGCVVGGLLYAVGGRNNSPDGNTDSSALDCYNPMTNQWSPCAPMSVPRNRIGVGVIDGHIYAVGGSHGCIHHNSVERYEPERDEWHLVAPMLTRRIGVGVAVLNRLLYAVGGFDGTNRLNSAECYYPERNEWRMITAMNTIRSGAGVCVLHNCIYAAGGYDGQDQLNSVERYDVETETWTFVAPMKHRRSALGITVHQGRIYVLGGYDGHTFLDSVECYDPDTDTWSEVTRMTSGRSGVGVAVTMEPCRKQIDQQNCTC
inactive: nilotinib -0.01 | [1] 0.01 | dasatinib -0.023 | [2] -0.014 | [3] -0.044 | quisinostat -0.078 | tipifarnib -0.02 | [4] 0.011 | [5] 0.022 | [6] -0.002 | [7] -0.019 | silmitasertib -0.008 | [8] -0.022 | entospletinib 0.001
active: vorinostat -0.262

IL18R1 (UniProt Q13478)
inactive: nilotinib 0.02 | [1] 0.136 | dasatinib 0.181 | [2] -0.108 | [3] 0.004 | quisinostat 0.067 | tipifarnib 0.118 | [4] 0.155 | [5] -0.055 | [6] 0.211 | [7] -0.246 | vorinostat 0.198 | silmitasertib -0.33 | [8] 0.075 | entospletinib -0.084

ICAM2 (UniProt P13598)
inactive: nilotinib 0.081 | [1] -0.077 | dasatinib 0.013 | [2] 0.012 | [3] -0.035 | quisinostat 0.007 | tipifarnib -0.016 | [4] -0.018 | [5] -0.004 | [6] 0.018 | [7] -0.016 | vorinostat 0.148 | silmitasertib -0.029 | [8] -0.021 | entospletinib -0.018

IRF2BPL (UniProt Q9H1B7)
inactive: nilotinib 0.001 | [1] 0.005 | dasatinib -0.043 | [2] 0.054 | [3] -0.059 | quisinostat 0.032 | tipifarnib -0.069 | [4] -0.01 | [5] 0 | [6] 0 | [7] -0.018 | silmitasertib 0.02 | [8] 0.006 | entospletinib -0.065
active: vorinostat -0.324

ILRUN (UniProt Q9H6K1)
Chain of UniProt Q9H6K1 (Q9H6K1 whole entry, looked up): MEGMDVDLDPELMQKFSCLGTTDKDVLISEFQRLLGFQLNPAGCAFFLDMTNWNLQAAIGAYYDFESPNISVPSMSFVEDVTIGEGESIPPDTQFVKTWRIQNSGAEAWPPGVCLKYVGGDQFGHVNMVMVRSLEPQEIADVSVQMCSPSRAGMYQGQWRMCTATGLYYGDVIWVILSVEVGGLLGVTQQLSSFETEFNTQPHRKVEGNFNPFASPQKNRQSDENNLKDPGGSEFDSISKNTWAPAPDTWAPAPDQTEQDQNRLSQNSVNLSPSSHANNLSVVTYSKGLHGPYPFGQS
inactive: nilotinib -0.12 | [1] -0.038 | dasatinib -0.003 | [2] -0.073 | [3] 0.005 | quisinostat -0.047 | tipifarnib -0.012 | [4] 0.033 | [5] 0.041 | [6] -0.038 | [7] 0.002 | vorinostat -0.047 | silmitasertib 0.001 | [8] -0.01 | entospletinib -0.013

HMGB1 (UniProt P09429)
Chain of UniProt P09429 (P09429 whole entry, looked up): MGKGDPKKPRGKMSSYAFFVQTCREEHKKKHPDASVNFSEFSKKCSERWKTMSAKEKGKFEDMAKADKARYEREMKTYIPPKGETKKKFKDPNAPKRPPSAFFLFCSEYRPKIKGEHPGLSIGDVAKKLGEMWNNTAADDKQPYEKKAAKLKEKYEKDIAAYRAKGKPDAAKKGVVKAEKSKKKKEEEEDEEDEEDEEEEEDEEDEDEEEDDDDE
inactive: nilotinib 0.056 | [1] -0.002 | dasatinib 0.03 | [2] 0.064 | [3] -0.03 | quisinostat 0.108 | tipifarnib 0.026 | [4] -0.021 | [5] 0 | [6] -0.011 | [7] -0.024 | vorinostat 0.083 | silmitasertib 0.017 | [8] 0.098 | entospletinib -0.014

KARS1 (UniProt Q15046)
Chain of UniProt Q15046 (Q15046 whole entry, looked up): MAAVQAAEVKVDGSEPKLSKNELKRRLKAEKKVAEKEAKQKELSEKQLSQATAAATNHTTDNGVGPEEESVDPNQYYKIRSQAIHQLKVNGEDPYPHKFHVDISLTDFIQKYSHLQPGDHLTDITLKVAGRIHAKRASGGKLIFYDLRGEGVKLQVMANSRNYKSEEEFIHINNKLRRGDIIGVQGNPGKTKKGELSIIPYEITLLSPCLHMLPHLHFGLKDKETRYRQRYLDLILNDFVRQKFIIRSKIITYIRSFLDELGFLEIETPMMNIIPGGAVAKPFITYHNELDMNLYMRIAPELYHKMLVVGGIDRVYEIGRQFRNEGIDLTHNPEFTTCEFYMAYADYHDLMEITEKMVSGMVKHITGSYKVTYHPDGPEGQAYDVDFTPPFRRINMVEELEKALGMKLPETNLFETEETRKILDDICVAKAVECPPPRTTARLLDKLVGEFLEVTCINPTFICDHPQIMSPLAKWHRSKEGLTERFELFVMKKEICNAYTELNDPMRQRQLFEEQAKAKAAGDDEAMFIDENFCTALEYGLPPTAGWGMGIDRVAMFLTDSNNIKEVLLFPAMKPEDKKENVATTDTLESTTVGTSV
inactive: nilotinib -0.017 | [1] -0.01 | dasatinib -0.031 | [2] -0.029 | [3] 0.02 | quisinostat 0.034 | tipifarnib 0.02 | [4] 0.004 | [5] 0.013 | [6] 0.02 | [7] 0.021 | vorinostat -0.011 | silmitasertib 0.022 | [8] -0.026 | entospletinib 0.006

HDGFL2 isoform 2 (UniProt Q7Z4V5)
inactive: nilotinib -0.005 | [1] -0.005 | dasatinib 0.014 | [2] -0.021 | [3] -0.023 | quisinostat -0.061 | tipifarnib 0.003 | [4] 0.011 | [5] -0.001 | [6] -0.02 | [7] 0.02 | vorinostat 0.117 | silmitasertib -0.013 | [8] 0.01 | entospletinib -0.012

INTS7 (UniProt Q9NVH2)
inactive: nilotinib -0.02 | [1] -0.014 | dasatinib -0.004 | [2] -0.009 | [3] -0.008 | quisinostat -0.071 | tipifarnib 0.037 | [4] 0.088 | [5] 0.032 | [6] -0.002 | [7] 0.017 | vorinostat -0.149 | silmitasertib -0.011 | [8] 0.189 | entospletinib 0.03
